Assay results as given in PubChem BioAssay AID624417 (National Center for Advancing Translational Sciences (NCATS), 2012).
Out of some 410,000 compounds screened, about 6,400 (1.6%) were called active. Another 20% or so got no clear call; they are omitted. Many of the other results were omitted from the sample, so actives are more common in it than they were. Values without a mark were called inactive. The call rests on the fitted dose curve; in most records, active means well fitted inhibition curve with a large enough effect; inconclusive means small, poorly fitted or top-dose-only effect; inactive means no such curve, though single readings can be large or run the other way.

Target: Glucagon-like peptide 1 receptor (Homo sapiens) (UniProt P43220)
Sequence (P43220 whole entry, looked up): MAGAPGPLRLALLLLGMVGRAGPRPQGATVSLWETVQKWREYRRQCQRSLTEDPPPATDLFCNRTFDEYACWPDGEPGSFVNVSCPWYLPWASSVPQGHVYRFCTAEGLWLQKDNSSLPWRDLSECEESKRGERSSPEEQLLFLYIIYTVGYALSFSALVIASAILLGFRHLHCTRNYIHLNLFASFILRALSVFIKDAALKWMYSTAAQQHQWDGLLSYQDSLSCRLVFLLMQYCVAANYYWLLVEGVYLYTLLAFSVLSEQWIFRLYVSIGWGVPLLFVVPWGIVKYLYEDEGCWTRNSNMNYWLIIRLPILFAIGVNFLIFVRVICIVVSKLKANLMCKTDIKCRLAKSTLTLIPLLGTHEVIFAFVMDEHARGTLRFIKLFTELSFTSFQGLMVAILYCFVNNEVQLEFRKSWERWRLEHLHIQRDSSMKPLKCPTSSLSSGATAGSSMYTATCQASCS
Test: qHTS of GLP-1 Receptor Inverse Agonists (Inhibition Mode); further: nearly all actives have a fitted effect of over 55% in size
Details: HEK293 GLP-1R CRE-luciferase, luminescence, 24 h, GLP-1R form is constitutively active; series mostly up to 38.3 µM; activity change, negative = inhibition: at the top concentration
In short: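 GLP-1R inverse agonism mode: basal reporter luminescence in engineered HEK293 cells measured after one day of compound exposure at 37 deg C, with a 12 min room-temperature detection step.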
On the % scale 0 is the no-effect control and ±100 the full control effect; potency means the concentration at half of the fitted maximal effect.

| SMILES | activity change, negative = inhibition [%] | Potency |
| --- | --- | --- |
| O=C(Nc1cccc(C(=O)O)c1)/C(=C\c1ccccc1)NC(=O)c1ccc(Br)o1 | 0.998 |  |
| CN1CCN(S(=O)(=O)c2ccc(N3CCN(c4ccccc4O)CC3)c([N+](=O)[O-])c2)CC1 |  | 10 µM (active) |
| CCOCCCNCc1ccc(OCc2ccc(F)cc2)c(OC)c1 |  | 1.12 µM (active) |
| OCCc1ccc(NCCc2ccco2)cc1 |  | inactive |
| Cc1cccc(C)c1N1CCN(S(=O)(=O)N2CCCCC2)CC1 |  | 10 µM (active) |
| COc1cccc(CN2CCC(C(=O)NC(c3ccc4c(c3)OCO4)c3ccccn3)CC2)c1 (centres undefined) | -6.91 |  |
| Cc1cc(Cl)ccc1OCCCC(=O)NCc1ccccn1 | 15.3 |  |
| CN(Cc1c(F)cccc1Cl)C(=O)COC(=O)Cn1cnc2ccccc2c1=O | 8.86 |  |
| O=C(CSc1ccc(-c2ccc(Br)cc2)nn1)NCC1CCCO1 (centres undefined) | -7.03 |  |
| OCCN1CCN(c2ncnc3c2ncn3[C@H]2CN(Cc3ccco3)C[C@@H](CO)O2)CC1 | 27.9 |  |
| CCCN1CCc2nc(N3CCN(C)CC3)ncc2C1 | -13.3 |  |
| CCOC(=O)C1(S(=O)(=O)c2ccc(Cl)cc2)CCN(Cc2ccccc2)CC1 | -22.8 |  |
| COc1ccc(NS(=O)(=O)c2cc(NC(=O)/C=C/c3cc(OC)c(OC)c(OC)c3)ccc2N2CCCCC2)cc1 | 5.85 |  |
| O=C(CN1CCCCCC1)Nc1ccc(Br)cc1[N+](=O)[O-] | -24.9 |  |
| O=C(Nc1ccccc1)Oc1cccc2cccnc12 |  | 3.98 µM (active) |
| CSc1ccc(CCNC(=O)C2CCN(c3nnc(-n4cccc4)s3)CC2)cc1 | -22.2 |  |
| CCC(=O)N1CCC(C)(C(=O)Nc2cc(OC)c(OC)c(OC)c2)C1 (centres undefined) | 4.97 |  |
| CC[C@@H]1CC2=C(C(=O)OC(C)(C)O2)[C@@H](CC)O1 | 26.8 |  |
| O=S1(=O)CCN(Cc2ccccc2)CC1 | 12.2 |  |
| CC(C)(C)C(=O)COC(=O)c1cc(S(=O)(=O)N2CCCCC2)ccc1N1CCOCC1 | -11.3 |  |
| COc1ccc(-c2nc3ccccc3n2CCC(C)C)cc1OC |  | 8.91 µM (active) |
| COc1ccccc1NC(=S)NC(=O)C(C)C | 0 |  |
| CC(=O)N1Cc2cc(C(=O)NCc3cccc(F)c3)nc(-c3cccc(C4=CCCCC4)c3)c2[C@H]1CCO | -26.1 |  |
| CCOC(=O)[C@]12CCC=C1N(Cc1ccco1)C(=O)[C@H](CC(=O)N1CCSCC1)C2 | 8.51 |  |
| COc1ccc(C2CC(=O)NC(=O)C2)cc1 | 13.7 |  |

| SMILES | activity change, negative = inhibition [%] | Potency |
| --- | --- | --- |
| CCC1CCCCN1CCCNC(=O)C1CCC(Cn2c(=O)[nH]c3ccccc3c2=O)CC1 (centres undefined) | 0 |  |
| CC1(C(=O)NS(=O)(=O)c2ccccc2)CCN1C(=O)C1CCCCC1 (centres undefined) | -3.17 |  |
| O=C(c1cccs1)N1C[C@H](n2cc(C3CC3)nn2)[C@@H](O)C[C@@H]1c1ccccc1 | -2.08 |  |
| COc1ccc(-c2ccc(CN3C(CC(C)C)C(=O)N(Cc4cn(CC5CCCCC5)nn4)CCS3(=O)=O)cc2)cc1 (centres undefined) |  | 10 µM (active) |
| CCOC(=O)N1CCN(Cc2nc(Cc3cccc(C(F)(F)F)c3)no2)CC1 | -5.14 |  |
| N#CCCC(C#N)(c1cccnc1)N1CCOCC1 (centres undefined) | -2.69 |  |
| CCN1C(=O)[C@H]2[C@@H](c3ccc(C)cc3)N3C(=O)N(c4cccc(Br)c4)C(=O)[C@@]3(CC)[C@H]2C1=O | -10.8 |  |
| Fc1cccc(Cc2noc(CN3CCN(c4cnccn4)CC3)n2)c1 | -5.63 |  |
| Cc1ccc(S(=O)(=O)CCC(=O)OCC(=O)N(C)Cc2ccccc2)cc1 | 13.7 |  |
| COc1ccc(NC(=O)c2sc3nc(C)nc(N4CCN(c5ccccn5)CC4)c3c2C)c(OC)c1 | 9.53 |  |
| Cc1ccc(Nc2ccc3cc(S(=O)(=O)N4CCCCC4)ccc3n2)cc1F |  | 2.82 µM (active) |
| COc1ccccc1-c1n[nH]nc1C1=CC(=O)CC(C)(C)C1 | -11.7 |  |
| O=C(CCCN1C(=O)/C(=C/c2cccs2)SC1=S)Nc1ccc(O)cc1 |  | 5.01 µM (active) |
| Cc1ccc(C)c(C(O)c2ncc(-c3cccc4ccccc34)[nH]2)c1 (centres undefined) | -13.6 |  |
| CSc1ccc(CCNC(=O)CS(=O)(=O)Cc2nc(-c3ccccc3F)oc2C)cc1 | 9.93 |  |
| CCc1ccccc1NC(=S)Nc1cc(OC)c(NC(=O)C(C)C)cc1OC | -3.86 |  |
| CSc1ncnc2c1ncn2CCCNCc1ccco1 | 14.9 |  |
| CCc1ccc(OCC(=O)NCC(c2ccc(Cl)cc2)N2CCCCC2)cc1 (centres undefined) |  | 8.91 µM (active) |
| CC(C)(C)c1ccc(S(=O)(=O)NC(=O)C2(C)CCN2C(=O)CC2CC2)cc1 (centres undefined) | -9.62 |  |
| CSc1ccc(CN2CCC2(C)C(=O)Nc2ccc(C)c(O)c2)cc1 (centres undefined) | -23.4 |  |
| COc1cccc(NC(=O)N(C)C[C@@H]2Oc3ncc(Br)cc3C(=O)N([C@@H](C)CO)C[C@H]2C)c1 | 0.452 |  |
| COc1cccc(-c2nc3nc(C)cc(C)n3c2NC2CCCCC2)c1 | -11 |  |
| Cc1ccc(NS(=O)(=O)c2ccc(C)c(NC(=O)COc3ccc4ccccc4c3)c2)c(C)c1 |  | 5.01 µM (active) |
| c1ccc2c(c1)nnn2-c1ccncc1 | 6.01 |  |
